Reference: ChEMBL document CHEMBL3988442, “University of Dundee, Small-Polar-MMV Screening Library” (2021)
Screen size: about 48,000 compounds; about 13,000 (27%) showed an effect of 50% or more. The list shows a part of the results.

system: Wolbachia pipientis; experiment: Anti-Wolbachia Cell-Based Screen; format: functional; parameters: scale not given: in the data most compounds retested in dose-response had high values; conditions: 5 µM

Q: Which “Percent Effect” value does the source give for `CN1CCN(C2COC3(CCN(c4ccc(C#N)cc4)CC3)C2)CC1.O=C(O)C(F)(F)F` (stereo unspecified) here?
A: Its value is 99.27%.

Q: `Nc1nc(CN2CCN(c3nccs3)CC2)cs1` was tested. Which “Percent Effect” value did it give?
A: The value was -10.1%.

Q: For `O=C(Cc1ccc2c(c1)OCCO2)N1CCCC(n2ccnc2)C1` (stereo unspecified), which “Percent Effect” value is on record?
A: Its value is 5.657%.

Q: With `Cc1nc(N2CCCC2)nc2c1CCN(C(=O)N1CCCC1)CC2` as the molecule, how does the “Percent Effect” value read?
A: The value was 98.24%.

Q: Which “Percent Effect” value does the source give for `CNC(=O)C1Cn2ccnc2C2(CCN(C(=O)NC3CCCC3)CC2)O1` (stereo unspecified) here?
A: The value was 96.32%.

Q: How did the “Percent Effect” value turn out when `O[C@@H]1C[C@@H](c2nc(-c3ccc(F)cc3)no2)N(C2CCOCC2)C1` was run?
A: The value was -13.07%.

Q: `CNCC(=O)Nc1ccc(-c2cnc(NCCS(C)(=O)=O)nc2)cc1` was tested. Which “Percent Effect” value did it give?
A: Its value is 99.21%.

Q: With `COc1ccc(N2CCN(CC[C@H](O)c3ccccc3)CC2=O)cc1` as the molecule, how does the “Percent Effect” value read?
A: The value was -22.52%.

Q: How did the “Percent Effect” value turn out when `CC(C)N(C)Cc1nnc2n1CCCN(C(=O)C1CCCO1)C2` (stereo unspecified) was run?
A: Its value is -11.05%.

Q: Which “Percent Effect” value does the source give for `CC(C)(C)CN[C@@H]1CO[C@H](CNC(=O)c2ccncc2)[C@H]1O` here?
A: Its value is -9.96%.

Q: Which “Percent Effect” value does the source give for `N#Cc1ccc(CN2C[C@@H]3OCC(=O)N(CC(N)=O)[C@@H]3C2)cc1` here?
A: Its value is -3.646%.

Q: For `Cn1c(CCNc2nccnc2C#N)nc2ccc(F)cc21`, which “Percent Effect” value is on record?
A: Its value is -0.9847%.

Q: For `CS(=O)(=O)C1CCN(S(=O)(=O)Cc2cccc(F)c2)CC1`, which “Percent Effect” value is on record?
A: The value was -8.016%.

Q: For `C=C(C)COc1ccccc1CN1CCC(C(=O)NCC)C1` (stereo unspecified), which “Percent Effect” value is on record?
A: Its value is 91.68%.

Q: `CC(C)(N)C(=O)N1CCC(c2nccnc2Oc2ccccc2F)CC1` was tested. Which “Percent Effect” value did it give?
A: The value was 77.45%.

Q: For `CS(=O)(=O)Cc1nc(CN2CCC(C(F)(F)F)CC2)cs1`, which “Percent Effect” value is on record?
A: The value was -5.539%.

Q: How did the “Percent Effect” value turn out when `Cc1ccc(C(=O)CCC(=O)N2CCC(c3nncn3C)CC2)cc1` was run?
A: Its value is -0.3599%.

Q: For `CC(C)(CNC(=O)Nc1cccc(-c2cccs2)c1)C(N)=O`, which “Percent Effect” value is on record?
A: The value was 3.927%.

Q: For `CC(C)C(N)C1=N/C(=C2\N=CN=N2)NO1` (stereo unspecified), which “Percent Effect” value is on record?
A: Its value is -4.222%.

Q: How did the “Percent Effect” value turn out when `O=C1CC2(CCN(c3nncs3)C2)CN1c1ccccc1` (stereo unspecified) was run?
A: Its value is 7.339%.

Q: How did the “Percent Effect” value turn out when `Cc1ccccc1C(CC(=O)NCC(N)=O)c1ccccc1` (stereo unspecified) was run?
A: Its value is -4.865%.

Q: Which “Percent Effect” value does the source give for `CCCSc1ccccc1NC(=O)N1CCN(C(=O)c2ccc[nH]2)CC1` here?
A: The value was -3.563%.

Q: Which “Percent Effect” value does the source give for `CN(C)C[C@@H]1C[C@@H]2CN(Cc3nccn3C)CC[C@@H]2N1CC1CC1` here?
A: Its value is 107.7%.

Q: How did the “Percent Effect” value turn out when `Cc1nn(C(=O)c2cccnc2)c(C)c1C` was run?
A: The value was 108.2%.

Q: How did the “Percent Effect” value turn out when `O=C1CO[C@H]2CN(Cc3ccc(F)c(F)c3)C[C@H]2N1` was run?
A: The value was -16.97%.

Q: Which “Percent Effect” value does the source give for `COc1ccccc1CN1CC(OC)CN(C(=O)CC(C)C)CC1=O` (stereo unspecified) here?
A: Its value is 106.9%.

Q: How did the “Percent Effect” value turn out when `O=C(O)C(F)(F)F.O=c1cccnn1CC1CN(Cc2ccsc2)Cc2nccn2C1` (stereo unspecified) was run?
A: The value was 13.39%.

Q: With `CC(C)Oc1ccc(C(=O)N2CC[C@H](O)[C@@H](n3ccnc3)CC2)cc1` as the molecule, how does the “Percent Effect” value read?
A: Its value is 122.3%.

Q: For `Cc1cc(N(C)C)nc(C2(C)CCCN2CC(N)=O)n1` (stereo unspecified), which “Percent Effect” value is on record?
A: Its value is 87.15%.

Q: For `Cn1cccc1C(=O)N1CCN(Cc2cccnc2)c2ncccc2C1.O=C(O)C(F)(F)F.O=C(O)C(F)(F)F`, which “Percent Effect” value is on record?
A: Its value is 51.12%.

Q: How did the “Percent Effect” value turn out when `Cc1nn(C)c(N2CCOCC2)c1CNCc1nccs1` was run?
A: Its value is -7.203%.

Q: Which “Percent Effect” value does the source give for `COCCn1c(C(=O)NCC(C)C(=O)O)cc2ccccc21` (stereo unspecified) here?
A: Its value is 18.09%.

Q: `Cc1cn2c(n1)CCC(NC(=O)CCn1cncn1)C2` (stereo unspecified) was tested. Which “Percent Effect” value did it give?
A: Its value is -7.204%.

Q: For `CCC(=O)N1CCCCC1c1nc(O)c2c(n1)CN(C(C)=O)CC2` (stereo unspecified), which “Percent Effect” value is on record?
A: The value was 111%.

Q: `CCc1nc(N)nc(N2CCCC3(CN(C)C(=O)O3)C2)c1C` (stereo unspecified) was tested. Which “Percent Effect” value did it give?
A: The value was -2.167%.

Q: How did the “Percent Effect” value turn out when `CCC1CN(CC(=O)NCCOC)CCO1` (stereo unspecified) was run?
A: The value was -3.161%.

Q: `COc1ccccc1CN(CCCn1ccnc1)CC1CCOC1.O=C(O)CC(O)(CC(=O)O)C(=O)O` (stereo unspecified) was tested. Which “Percent Effect” value did it give?
A: Its value is 173.3%.

Q: Which “Percent Effect” value does the source give for `Cc1nn(C)c(N(C)C)c1CNCc1ccc(OCC(N)=O)cc1.Cl` here?
A: The value was 3.035%.

Q: For `Cc1ccc(C(=O)NC2CCN(S(C)(=O)=O)CC2)c(=O)[nH]1`, which “Percent Effect” value is on record?
A: The value was 87.03%.

Q: For `O=C(Cc1ccc(F)cc1)N1CCCC(c2n[nH]c3nccnc23)C1` (stereo unspecified), which “Percent Effect” value is on record?
A: The value was 91.78%.

Q: How did the “Percent Effect” value turn out when `CC(C)c1cc(NCC2(Cn3cccn3)CC2)n2nccc2n1` was run?
A: Its value is -2.27%.

Q: `Cc1cnn(CC2CCCN2C(=O)c2cc3ccccc3[nH]2)c1` (stereo unspecified) was tested. Which “Percent Effect” value did it give?
A: The value was 2.697%.

Q: For `CC(C)CCn1cc(C(C(=O)O)N2CCCN(C3CCCC3)CC2)cn1` (stereo unspecified), which “Percent Effect” value is on record?
A: Its value is 99.16%.

Q: `O=S1(=O)COCCN1Cc1cccc(Cl)c1` was tested. Which “Percent Effect” value did it give?
A: Its value is -18.09%.

Q: For `COCC(=O)N1CCCC2(CCN(c3ccccc3)C2=O)C1` (stereo unspecified), which “Percent Effect” value is on record?
A: The value was -10.31%.

Q: `CCOc1ccc(CN2C(=O)CC3(CCCC3)C2=O)nc1` was tested. Which “Percent Effect” value did it give?
A: The value was -27.44%.

Q: For `CCC(O)c1nc2c([nH]1)CC(C)(C)CNC2=O` (stereo unspecified), which “Percent Effect” value is on record?
A: The value was 130.2%.

Q: Which “Percent Effect” value does the source give for `CN(C)Cc1nnc(C2CCCN(c3ncccc3F)C2)n1C` (stereo unspecified) here?
A: Its value is -23.88%.

Q: With `Cc1ccn(-c2ccc(N3CCCN(Cc4ccccc4)CC3)nn2)n1` as the molecule, how does the “Percent Effect” value read?
A: The value was 1.996%.

Q: For `COc1cc(N(C)Cc2cccc(-n3cccn3)c2)nc(N)n1`, which “Percent Effect” value is on record?
A: Its value is -41.52%.

Q: With `COCCn1cncc1CN1CCCC(C(=O)Cc2ccccc2)C1` (stereo unspecified) as the molecule, how does the “Percent Effect” value read?
A: Its value is -2.141%.

Q: `COc1cccc2c1CCN(C(=O)NCc1nnc3ccccn13)C2` was tested. Which “Percent Effect” value did it give?
A: The value was -4.622%.

Q: How did the “Percent Effect” value turn out when `CC(=O)N[C@@H](CC(C)C)C(=O)N1CCC(n2cc(CO)nn2)CC1` was run?
A: The value was -15.95%.

Q: With `COc1ccc(CNC(=O)N2CCCC(Nc3ccccc3)C2)cn1` (stereo unspecified) as the molecule, how does the “Percent Effect” value read?
A: Its value is -13.37%.

Q: How did the “Percent Effect” value turn out when `O=C(NCCCN1CCC(OC2CCCCC2)CC1)C1CCCC1` was run?
A: Its value is -7.761%.

Q: Which “Percent Effect” value does the source give for `Cn1c(CNc2c(F)cccc2-n2cccn2)cc(=O)n(C)c1=O` here?
A: The value was -1.066%.
